# Screening data from PubChem.
# A selection: hits, their analogues and other compounds. The true share with any hit is near 4.2%.
# Wnt act = activates Wnt/beta-catenin signaling in a reporter cell assay | activator, plate reader | activation, % at 9.35 µM | actives 1.2% (n = 300,000) | AID 743398; in the data active = activation above about 30%, passing the limit was not always enough; inconclusive = no clear call, values can overlap the other calls;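 also: 0% = neutral control wells and 100% = positive control wells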
# esBAF inh = blocks esBAF chromatin remodeling in mouse ES cells | actives 2% (n = 350,000) | reporter increase, % at 12.5 µM | Bmi1-luciferase knock-in reporter, 24 h; 100% = twice the neutral-well signal; in the data active = activation above about 40%; inconclusive = no clear call, values can overlap the other calls;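 also: 0% = median of the plate's neutral control wells and 100% = double that signal; a rise in the Bmi1 reporter signal indicates esBAF inhibition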
# MITF act = MITF TRPM1 promoter activation in melanoma cells | SK-MEL-5 TRPM1-promoter luciferase, 24 h; % of positive control, neutral wells = 0 | activation, % at 12.5 µM | actives 0.75% (n = 300,000) | AID 588334;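 active = mean activation of at least 80% with every replicate also reaching 80%; inconclusive = mean reaches 80% but some replicate falls short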;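 also: 0% = neutral control wells and 100% = parthenolide positive control wells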
# AHR act = activators of human aryl hydrocarbon receptor; AHR-responsive luciferase reporter cells, luminescence; P35869; actives 2.5% (n = 320,000); activation, % at 5 µM; in the data active = activation above about 47%;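 also: 0% = vehicle wells and 100% = reference agonist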
# Target sequence (P35869 whole entry, looked up): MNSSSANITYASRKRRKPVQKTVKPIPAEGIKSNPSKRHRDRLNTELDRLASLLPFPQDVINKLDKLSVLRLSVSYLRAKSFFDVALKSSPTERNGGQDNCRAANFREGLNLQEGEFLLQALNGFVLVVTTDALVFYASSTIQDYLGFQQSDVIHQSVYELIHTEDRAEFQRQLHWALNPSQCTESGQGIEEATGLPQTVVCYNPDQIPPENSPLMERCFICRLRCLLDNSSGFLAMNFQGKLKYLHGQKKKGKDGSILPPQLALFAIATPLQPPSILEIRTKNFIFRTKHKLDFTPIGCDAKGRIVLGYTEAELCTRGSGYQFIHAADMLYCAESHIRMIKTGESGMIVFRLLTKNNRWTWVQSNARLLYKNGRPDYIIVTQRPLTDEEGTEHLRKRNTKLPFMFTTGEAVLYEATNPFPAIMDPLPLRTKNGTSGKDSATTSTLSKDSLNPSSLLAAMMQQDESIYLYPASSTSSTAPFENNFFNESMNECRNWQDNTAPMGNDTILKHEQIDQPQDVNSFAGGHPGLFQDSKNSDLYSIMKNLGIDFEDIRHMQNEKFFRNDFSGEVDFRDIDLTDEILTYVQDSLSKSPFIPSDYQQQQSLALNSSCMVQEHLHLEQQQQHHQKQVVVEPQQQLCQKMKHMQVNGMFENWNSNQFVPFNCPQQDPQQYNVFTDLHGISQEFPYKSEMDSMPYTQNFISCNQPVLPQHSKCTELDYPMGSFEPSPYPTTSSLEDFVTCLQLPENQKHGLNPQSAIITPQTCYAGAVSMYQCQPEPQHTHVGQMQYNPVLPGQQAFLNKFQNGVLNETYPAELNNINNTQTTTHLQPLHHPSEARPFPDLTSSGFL
# GAA850 FXN act = frataxin GAA850 promoter activation | activation, % at 6 µM | actives 0.56% (n = 360,000) | AID 540364 | HEK293 lucGAA850 FXN promoter luciferase reporter, 24 h; percent of 10 µM SAHA response;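 active = activation above the average of all compounds screened plus 3 SD, cutoff fixed separately per campaign, cut at about 7.5% in these data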;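 also: 0% = DMSO wells and 100% = 10 µM SAHA wells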
# AHR act confirm = confirmation of human aryl hydrocarbon receptor activators; shares compounds with AHR act; activation, % at 9 µM; actives 87% (n = 2,300); AID 2845; human cells, AHR-responsive luciferase reporter, luminescence; in the data active = activation above about 49%;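 also: HepG2 hepatoma cells carrying a DRE-driven firefly luciferase reporter; 0% = vehicle wells and 100% = reference agonist wells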
# PXR counter = activates human PXR in AHR activator counter-screen | shares compounds with AHR act | cell-based PXR reporter, luciferase luminescence | activation, % at 11.6 µM | actives 88% (n = 2,300); in the data active = activation above about 11%;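 also: human hepatoma DPX-2 cells expressing full-length human PXR; 0% = DMSO and 100% = reference agonist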
# * hit, by the source's call; ? = inconclusive; . = not tested or not shown.
SMILES,Wnt act,esBAF inh,MITF act,AHR act,GAA850 FXN act,AHR act confirm,PXR counter
Cc1cc(C)c2oc(-c3cccc(N)c3)nc2c1,14.4,55.0*,.,79.4*,4.4,128.3*,15.4*
CN1CCN(C(=O)C[C@@H]2CC[C@H]3[C@@H](COC[C@H](O)CN3C(=O)Nc3ccc4c(c3)OCO4)O2)CC1,.,-4.2,.,.,.,.,.
CCc1cccc(N=c2c([N+](=O)[O-])nn(-c3ccc(Cl)cc3)n2O)c1,-0.5,.,-6.8,24.1,0.8,.,.
CN(C)C(=O)c1cccc(-c2ccc3n(c2=O)C[C@@H]2[C@@H](CO)[C@H](C(=O)NCC(F)(F)F)[C@H]3N2C)c1,.,1.3,.,.,.,.,.
Cc1nn(-c2ccccc2Cl)c(Cl)c1/C=N/Nc1nc2ccccc2s1,-16.6,.,-97.5,11.4,-14.1,.,.
Cc1cccc2cc3c(N)c(C(=O)N4CCOCC4)sc3nc12,22.8,37.7,16.8,81.1*,1.4,78.1*,.
Cc1noc(C)c1S(=O)(=O)N(CC(=O)Nc1ccc2c(c1)OCO2)c1ccc(C(C)C)cc1,-3.2,1.7,-3.4,79.7*,2.2,83.6*,159.0*
O=C(NC1CCCC1)N[C@H]1CC[C@@H](CC(=O)N2CCOCC2)O[C@@H]1CO,.,0.5,.,.,.,.,.
O=C(C[C@H]1C=C[C@H](NS(=O)(=O)c2ccccc2)[C@@H](CO)O1)NCc1ccncn1,.,-3.5,.,.,.,.,.
O=c1[nH]c(-c2ccncc2)nc2ccccc12,-8.0,1.3,-11.5,13.5,1.6,.,.
Cc1cc2n(n1)C(c1ccc3c(c1)OCO3)Nc1ccccc1-2 (stereo unspecified),.,5.3,2.7,95.6*,1.1,90.9*,41.7*
C[C@H]1CN([C@@H](C)CO)C(=O)Cc2cc(NS(=O)(=O)c3ccc(Cl)cc3)ccc2O[C@@H]1CN(C)C(=O)Nc1ccc2c(c1)OCO2,.,-4.4,.,.,.,.,.
COc1cc(Cl)ccc1OCc1cc(C(=O)NCc2cc(C(C)C)no2)no1,51.3*,79.1*,60.2,114.6*,5.3,105.3*,45.2*
Cn1cccc1/C=N/n1c(-c2ccc(Cl)cc2)n[nH]c1=S,.,.,-8.1,89.3*,0.5,80.7*,25.4*
COc1ncnc2c1ncn2CCCN[C@H](C)c1cccc2ccccc12,-1.5,-2.1,.,.,1.9,.,.
CN(C)C(=O)C[C@H]1CC[C@H](NC(=O)C2CC2)[C@@H](CO)O1,.,-10.5,.,.,.,.,.
Cc1nc(NC(=O)c2ccco2)sc1-c1csc(Nc2ccc(Cl)cc2Cl)n1,1.3,3.4,12.9,87.7*,0.8,74.9*,25.8*
COc1cccc(C(=O)Nc2cccc(OCC(=O)O)c2)c1,.,-3.3,-6.8,-2.8,4.5,.,.
C[C@@H]1CCCCO[C@H](CN(C)Cc2ccc3c(c2)OCO3)[C@@H](C)CN([C@H](C)CO)C(=O)c2cc(NC(=O)CCC(F)(F)F)ccc2O1,.,-3.4,.,.,.,.,.
CC(=O)C1=C(O)C(=O)N(c2nccs2)C1c1ccc(Br)cc1 (stereo unspecified),.,7.3,7.1,171.3*,1.9,43.3,8.6
CCCNC(=O)[C@@H]1[C@@H](CO)[C@@H]2Cn3c(ccc(-c4cccc(F)c4)c3=O)[C@H]1N2CCC,.,6.2,.,.,.,.,.
Cc1cc(=O)[nH]c(N/N=C/c2ccc(Br)s2)n1,0.5,.,32.0,81.2*,0.6,65.8*,.
CC/C(=N\NC(=S)Nc1cccc(C)c1)c1ccccc1,.,-0.6,30.3,86.9*,5.2,54.8*,24.1*
CCn1nnnc1NC(=O)c1cc(OC)c(OC)c(OC)c1,0.2,.,4.3,128.0*,-1.2,100.9*,10.7*
O=C(Nc1nc2ccccc2s1)c1ccc(OCC2CCCO2)cc1 (stereo unspecified),-1.4,.,-14.8,112.4*,-2.1,68.7*,8.0
SMILES,Wnt act,esBAF inh,MITF act,AHR act,GAA850 FXN act,AHR act confirm,PXR counter
CSc1ccccc1NC(=O)COc1ccc2c(c1)OCO2,4.5,39.2,61.3,2.9,4.3,.,.
O=C(C[C@H]1CC[C@@H]2[C@H](COC[C@H](O)CN2Cc2nccs2)O1)NCc1ccc(-c2ccccc2)cc1,.,6.3,.,.,.,.,.
Fc1ccccc1-c1nc(-c2ccccc2)no1,46.1*,-3.8,-2.6,92.7*,2.7,125.9*,12.8*
CCOc1ccc(NC(=O)CN(C)C(=O)c2ccc(OCC3CCCO3)cc2)cc1OCC (stereo unspecified),1.8,13.4,0.5,6.2,-0.7,.,.
COc1ccc(-c2cnc3ccccc3n2)cc1NC(=O)CNC(=O)c1ccccc1,17.9,.,54.7,117.2*,0.8,35.2,42.3*
CCOC(=O)Cn1c2ccccc2c2nc3ccccc3nc21,5.4,6.9,-9.2,15.9,0.9,.,.
CCCc1nn(C)c(C(=O)Nc2ccccc2)c1Cl,.,.,28.5,82.1*,-4.6,89.1*,13.3*
Cc1ccc(/C=N/NC(=O)CSc2nc3ccccc3n2C)s1,.,19.2,.,108.2*,-1.8,91.9*,52.3*
O=C(Nc1cccc(-c2csc(Nc3ccc(Cl)cc3)n2)c1)c1ccccc1,5.6,18.9,29.1,93.1*,-0.8,95.2*,22.2*
Cc1ccc2nc(-c3ccncc3)[nH]c2c1,18.8,31.7,.,133.6*,6.7,87.0*,21.5*
CCn1c(SCC(=O)NCC2CCCO2)nc2c([nH]c3ccccc32)c1=O (stereo unspecified),1.0,.,-16.0,80.2*,-0.6,88.0*,80.0*
Cc1ccc2sc(NNC(=O)C3COc4ccccc4O3)nc2c1C (stereo unspecified),2.5,9.0,.,137.3*,0.4,65.5*,48.4*
C[C@@H]1CN([C@H](C)CO)C(=O)c2cc(NC(=O)c3ccncc3)ccc2O[C@@H]1CN(C)S(=O)(=O)c1cccs1,.,3.7,.,.,.,.,.
Cc1cc(NC(=O)CCC(=O)N(c2ccc(F)cc2)C(C(=O)NC2CCCC2)c2ccncc2)no1 (stereo unspecified),.,0.5,-1.4,90.5*,1.1,81.2*,20.7*
O=C(C[C@@H]1C[C@H]2c3cc(NS(=O)(=O)c4ccc(F)cc4)ccc3O[C@H]2[C@@H](CO)O1)NCc1ccncc1,.,-3.1,.,.,.,.,.
O=C(Nc1ccc2c(c1)C(=O)OC2)c1ccc(Cl)cc1,7.7,27.0,29.7,-2.5,0.5,.,.
COc1ccccc1CN1CCc2c([nH]c3ccccc23)C1,0.1,-2.7,.,98.7*,0.1,89.7*,27.1*
COc1ccc(C(=O)NN)cc1COc1ccc(Br)cc1,.,-1.3,-14.2,101.9*,0.2,89.6*,17.0*
COc1cc(C(=O)Nc2nc3ccccc3[nH]2)cc(OC)c1OC,.,14.7,4.5,6.7,-0.6,.,.
N#CC1=C(N)Nc2nc3ccccc3n2C1c1ccc(F)cc1 (stereo unspecified),.,.,-0.8,94.0*,3.1,80.0*,61.9*
OC[C@@H]1CN(Cc2ccc(-c3ccccc3)cc2)C[C@H](n2cnc3c(NCc4ccc(F)cc4)ncnc32)O1,.,-10.5,.,.,-6.4,.,.
Cc1c(C(=O)Nc2ccccc2[N+](=O)[O-])csc1-c1ccccc1,-0.7,.,30.3,122.1*,4.0,63.4*,27.4*
